One assay has as its system CRL-7250. Description: Cytotoxic Profiling of Annotated Libraries Using Quantitative High-Throughput Screening (AID 1296008). Further: nearly all actives have a fitted effect of over 60% in size. Further: potency means the concentration at half of the fitted maximal effect. On max response: on the % scale 0 is the no-effect control and ±100 the full control effect. Conditions: Five cell lines viability, CellTiter-Glo ATP luminescence, 48-72 h; max response: stronger effect = lower value. The method, boiled down:
(§1)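 Cells exposed to compounds for 48 or 72 hr at 37 degrees Celsius. Viability read as ATP-coupled luminescence with CellTiter-Glo after 10 min at room temperature.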
A general note: Cellular ATP, detected with luciferase, serves as a proxy for viable cell number.

For another assay, the system named is HEK293. The description is as above. Conditions: Five cell lines viability, CellTiter-Glo ATP luminescence, 48-72 h; max response: stronger effect = lower value. The method, boiled down: as §1
The subject of another assay is HaCat. The assay is described as above. Conditions: Five cell lines viability, CellTiter-Glo ATP luminescence, 48-72 h; max response: stronger effect = lower value. The method, boiled down: as §1
The subject of a further assay is KB-3-1. Described as above. Conditions: Five cell lines viability, CellTiter-Glo ATP luminescence, 48-72 h; max response: stronger effect = lower value. The method, boiled down:
as §1

Assay [1] deals with NIH3T3. The assay is described as above. Conditions: Five cell lines viability, CellTiter-Glo ATP luminescence, 48-72 h; max response: stronger effect = lower value. The method, boiled down:
as §1

Assay [2] concerns NIH3T3. Description: qHTS assay to identify novel small-molecules to repurpose for Merkel cell carcinoma treatment (AID 1296009). Further: nearly all actives have a fitted effect of over 60% in size. Conditions: MCC and control cell lines, CellTiter-Glo viability, 72 h; at 44.8 µM (top of the series) unless noted. The method in brief: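 Dose-response viability screen; 72 hr exposure at 37 degree celsius; CellTiter-Glo added, 10 min room temperature, luminescence read; RLUs scaled between no-cell and DMSO wells.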

The next assay has as its system C33A. In words: Primary qHTS to identify gynecologic anti-cancer compounds using libraries of approved drugs and bioactive compounds (AID 1345084). Further: on the % scale 0 is the no-effect control and ±100 the full control effect; nearly all actives have a fitted effect of over 55% in size. Conditions: Gynecologic cancer cell panel viability, ATPlite luminescence, 48 h; series mostly up to 57.5 µM. The method, boiled down:
(§2)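 Five-concentration response, 48 h; readout is ATP-driven luciferase luminescence.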
On the technique in general: Quantitative high-throughput screening tests each substance at several concentrations.

A further assay has as its system CAOV3. The assay is described as above. Conditions: Gynecologic cancer cell panel viability, ATPlite luminescence, 48 h; series mostly up to 57.5 µM. The method in brief: as §2
Another assay concerns CASKI. Described as above. Conditions: Gynecologic cancer cell panel viability, ATPlite luminescence, 48 h; series mostly up to 57.5 µM. The method, boiled down: as §2
A further assay deals with Es-2. The assay is described as above. Conditions: Gynecologic cancer cell panel viability, ATPlite luminescence, 48 h; series mostly up to 57.5 µM. The method, boiled down:
as §2

In a further assay the test system is HeLa. The description is as above. Conditions: Gynecologic cancer cell panel viability, ATPlite luminescence, 48 h; series mostly up to 57.5 µM. The method, boiled down:
as §2

The next assay relates to Hek293T. The assay is described as above. Conditions: Gynecologic cancer cell panel viability, ATPlite luminescence, 48 h, control line for the selectivity index; series mostly up to 57.5 µM. The method, boiled down:
as §2

A further assay has as its system JEG-3. Described as above. Conditions: Gynecologic cancer cell panel viability, ATPlite luminescence, 48 h; series mostly up to 57.5 µM. The method in brief: as §2
In the next assay the test system is OV90. The description is as above. Conditions: Gynecologic cancer cell panel viability, ATPlite luminescence, 48 h; series mostly up to 57.5 µM. The method in brief:
as §2

Records with an inconclusive call do not appear. A number with no mark means an inactive call. Calls of active or inactive are those of the source. The call rests on the fitted dose curve; in most records, active means well fitted curve in the direction sought with a large enough effect; inconclusive means small, poorly fitted or top-dose-only effect, or another doubt; inactive means no such curve, though single readings can be large; an effect the other way counts as inactive or inconclusive.

For the compound `C/C=C/C=C/C=C/C(=O)O[C@@H]1C=C(CO)[C@](O)(CO)[C@@]2(C)CCCC(C)(C)[C@H]12`, the max response in the assay with CRL-7250 was -5.67%; in the assay on HaCat it was -1.12%. In addition, in the assay on HEK293, the Potency was 12.8 µM (active). The result with KB-3-1, in the assay with NIH3T3 [1], in the assay with NIH3T3 [2] and in the assay with CASKI was inactive. Besides, the Potency result in the assay with C33A, in the assay on CAOV3, with Es-2, with HeLa, with Hek293T and in the assay on JEG-3 was “inactive” throughout. Moreover, in the assay on OV90, the Potency entry was “inactive”.

As to `CC(C)CC(=O)OC[C@@]1(O)C[C@@]23CC[C@H]4[C@@](C)(CCC[C@@]4(C)C(=O)O)[C@@H]2CC[C@@H]1C3`, the result in the assay on CRL-7250, with NIH3T3 [1] and in the assay with CASKI was inactive. Besides, the max response in the assay with HEK293 is 1.06%; in the assay on HaCat, -4.56%; in the assay with KB-3-1, 4.98%. Besides, in the assay on NIH3T3 [2], the outcome is “inactive [at 17.4 µM]”. Besides, the Potency entry in the assay on C33A, in the assay with CAOV3, with Es-2, in the assay on HeLa, in the assay on Hek293T and in the assay on JEG-3 was “inactive” throughout. In addition, in the assay with OV90, the Potency entry was “inactive”.

For `CCCN(CCN1CCN(c2ccccc2OC)CC1)C1CCc2ncsc2C1` (stereo not drawn), the max response in the assay on CRL-7250 was -14.3%; with HEK293 it was 0.117%; in the assay with HaCat, -2.7%. The result with KB-3-1, in the assay with NIH3T3 [1], in the assay on NIH3T3 [2] and with CASKI was inactive. The Potency result with C33A, in the assay with CAOV3, with Es-2, in the assay on HeLa, in the assay with Hek293T and with JEG-3 was “inactive” in each case. Besides, in the assay with OV90, the Potency result was “inactive”.

Consider `CC(=O)OC1(C)CC(O)C2(O)C=COC(OC3OC(CO)C(O)C(O)C3O)C12` (stereo not drawn), for which the outcome in the assay on CRL-7250, in the assay with NIH3T3 [1] and in the assay on CASKI was inactive. Moreover, the max response in the assay with HEK293 was 4.36%; with HaCat, 0.0573%; in the assay with KB-3-1 it was 3.54%. For the same compound, in the assay on NIH3T3 [2], the outcome is “inactive [at 17.4 µM]”. Also, the Potency result with C33A, in the assay with CAOV3, in the assay with Es-2, in the assay with HeLa, in the assay with Hek293T and with JEG-3 was “inactive” each time. Further, the Potency entry in the assay with OV90 was “inactive”.

With `COc1cc(/C=C/C(=O)O[C@@H]2C[C@@](O)(C(=O)O)C[C@@H](O)[C@@H]2O)ccc1O`, the max response in the assay with CRL-7250 was -0.566%; in the assay with HEK293, 0.393%; in the assay on HaCat, -12%; in the assay with KB-3-1, 0.239%. Further, the call in the assay with NIH3T3 [1], in the assay on NIH3T3 [2] and in the assay on CASKI was inactive. The Potency result with C33A, in the assay on CAOV3, in the assay on Es-2, in the assay on HeLa, in the assay on Hek293T and in the assay on JEG-3 was “inactive” throughout. Moreover, the Potency result in the assay with OV90 was “inactive”.

As for `CCC(C)/C=C(C)/C=C/C1=CC2=CC(=O)C(C)(O)C(OC(C)=O)C2CO1` (stereo not drawn), the outcome with CRL-7250, in the assay on NIH3T3 [1], in the assay on NIH3T3 [2] and with CASKI was inactive. In addition, the max response was -22.7% with HEK293, 4.74% with HaCat and -4.84% with KB-3-1. In addition, the Potency result with C33A, in the assay with CAOV3, in the assay on Es-2, with HeLa, with Hek293T and with JEG-3 was “inactive” each time. Moreover, the Potency result in the assay on OV90 was “inactive”.

As to `CC1(C)CC[C@]2(C(=O)O)CC[C@]3(C)C(=CCC4[C@@]5(C)C(=O)C[C@H](O)[C@@](C)(CO)C5CC[C@]43C)[C@@H]2C1` (stereo partly drawn), the max response was -2.6% in the assay on CRL-7250, 3.17% in the assay with HEK293, -1.1% in the assay with HaCat and 8.25% with KB-3-1. In addition, the compound was called inactive with NIH3T3 [1] and with CASKI. Besides, the outcome with NIH3T3 [2] is “inactive [at 17.4 µM]”. The Potency entry with C33A, in the assay with CAOV3, in the assay on Es-2, in the assay on HeLa, in the assay on Hek293T and in the assay on JEG-3 was “inactive” each time. In the assay with OV90, the Potency result was “inactive”.

`Cc1cc(CO)c(O)c(C(=O)CC2CC(=O)NC(=O)C2)c1`: the call with CRL-7250, in the assay with KB-3-1, in the assay on NIH3T3 [1], with NIH3T3 [2] and in the assay on CASKI was inactive. In addition, the figures for the max response in the assay with HEK293 and in the assay with HaCat were 4.74% and -10.8%, respectively. The Potency entry in the assay on C33A, in the assay with CAOV3, in the assay on Es-2, with HeLa, in the assay with Hek293T and in the assay on JEG-3 was “inactive” throughout. Also, the Potency entry with OV90 is “inactive”.

In the case of `CC1(C)[C@@H]2CC=C(CO[C@@H]3O[C@H](CO[C@@H]4OC[C@H](O)[C@H](O)[C@H]4O)[C@@H](O)[C@H](O)[C@H]3O)[C@H]1C2`, the max response with CRL-7250 was 0.583%; with HEK293, 2.49%; in the assay with HaCat it was -0.954%. Further, the compound was called inactive with KB-3-1, in the assay with NIH3T3 [1] and in the assay on CASKI. In addition, in the assay on NIH3T3 [2], the outcome was “inactive [at 17.4 µM]”. Besides, the Potency result in the assay with C33A, in the assay with CAOV3, with Es-2, in the assay on HeLa, with Hek293T and in the assay with JEG-3 was “inactive” in each case. Also, in the assay on OV90, the Potency entry was “inactive”.

For `CC1OC(OC2C(OC3C(O[C@H]4CC[C@@]5(C)C(CC[C@]6(C)C5CC=C5C7CC(C)(C)CC(O)[C@]7(C)CC[C@]56C)C4(C)C)OC(C(=O)O)C(O)C3O)OCC(O)C2O)C(O)C(O)C1O` (stereo partly drawn), the result with CRL-7250 and in the assay on NIH3T3 [1] was inactive. Also, the figures for the max response with HEK293, with HaCat and with KB-3-1 were 4.82%, -11.3% and 9.21%, respectively. In the assay on NIH3T3 [2], the outcome was “inactive [at 9.27 µM]”. Besides, the activity change, negative = cytotoxicity in the assay with C33A was 14% [at 11.6 µM]; with CAOV3 it was 4.78% [at 11.6 µM]; in the assay on CASKI it was -6.68% [at 11.6 µM]; in the assay with Es-2 it was 1.85% [at 11.6 µM]; in the assay with HeLa, 7.99% [at 11.6 µM]; in the assay on Hek293T, -2.65% [at 11.6 µM]. Besides, the activity change, negative = cytotoxicity in the assay with JEG-3 is 6.46% [at 11.6 µM]; with OV90 it was 9.07% [at 11.6 µM].

`CCCCS(=O)(=O)NC(Cc1ccc(OCCCCC2CCNCC2)cc1)C(=O)O` (stereo not drawn): the max response with CRL-7250 is -1.48%; with HEK293, -14%; in the assay on HaCat it was 4.29%; in the assay with KB-3-1, 0.365%. Besides, the outcome in the assay with NIH3T3 [1], in the assay with NIH3T3 [2] and in the assay on CASKI was inactive. In addition, the Potency entry in the assay on C33A, in the assay with CAOV3, in the assay with Es-2, with HeLa, with Hek293T and in the assay on JEG-3 was “inactive” each time. Besides, the Potency entry in the assay on OV90 was “inactive”.

For the compound `CCOc1ncc(S(=O)(=O)N2CCN(CC)CC2)cc1-c1nc2c(CC)n(CCOC)nc2c(=O)[nH]1`, the result in the assay on CRL-7250, in the assay with KB-3-1, in the assay with NIH3T3 [1], with NIH3T3 [2] and in the assay with CASKI was inactive. Besides, the values for the max response in the assay on HEK293 and in the assay on HaCat were -6.31% and 2.49%, respectively. Besides, the Potency entry with C33A, in the assay on CAOV3, with Es-2, in the assay on HeLa, with Hek293T and with JEG-3 was “inactive” throughout. In addition, in the assay on OV90, the Potency entry was “inactive”.
